In all, about 360,000 compounds went through this assay and about 6,200 (1.7%) were called active. This is one part of a sample in which actives are shown more often than they occur.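 Rule for the calls: active = inhibition of at least 50% at 20 µM; inactive = the rest.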
Test: inhibition of PEG-3 promoter activity – cell-based, HeLa, luciferase luminescence, primary screen (AID 588405)
Conditions: HeLa PEG-Prom luciferase reporter, overnight, at 20 µM, stronger effect = higher value

inhibition, active:
COc1cc(/C=C/c2ccc(/C=C/c3cc(OC)c(OC)c(OC)c3)cc2)cc(OC)c1OC 61.8%
O=[N+]([O-])c1c(NCCO)cc(Sc2nc3ccccc3s2)c2nonc12 102%
Nc1nonc1-n1nnc(C(=O)N/N=C/c2cc(Br)ccc2O)c1CSC1=NCCS1 56.4%
OCCN1CCN(C(=S)c2ccc(-c3ccccc3)cc2)CC1 51.7%
CCOC(=O)c1c(-c2ccccc2)oc2cc(Br)c(O)c(C=O)c12 69.1%
Cc1ccc(NC(=S)N(CCCN2CCCC2)Cc2cccn2Cc2ccc(Cl)cc2)cc1 83.4%

inhibition, inactive:
CC1=CC(C)(C)NC(=S)N1NC(=O)c1ccccc1Cl -9.1%
CC(C)Cn1c(N)c(C(=O)COC(=O)CN2C(=O)C3CC=CCC3C2=O)c(=O)n(C)c1=O (configuration not stated) 21.8%
Cc1cnc(C(=O)OCC(=O)Nc2ccc(Cl)cc2Cl)cn1 -12%
CCCN1CCN(C(=O)Cn2ncc3ccccc32)CC1 6.83%
CC(C)(C)OC(=O)C[C@H]1C/C=C\C[C@@H](CC(=O)N[C@H](CO)Cc2ccccc2)C(=O)NC[C@@H](c2ccccc2)OC1=O -1.52%
COC(=O)c1c(C)[nH]c(C(=O)/C=C/c2ccc(Cl)cc2)c1C -126%
COC(=O)c1cc(NC(=O)Cc2ccccc2[N+](=O)[O-])ccc1Cl -2.09%
O=C(CCn1c(=S)[nH]c2cc3c(cc2c1=O)OCO3)NCc1ccc(Cl)cc1 9.93%
Cc1cc(C)n(CC(O)COc2ccc(C(C)(C)C)cc2)n1 (configuration not stated) -28.6%
CCCNC(=O)c1cc(C2CCCCN2C(=O)OC)on1 (configuration not stated) 8.59%
COc1c(C)cc(C(O)c2ncc(-c3cccc(C(F)(F)F)c3)[nH]2)cc1C (configuration not stated) 36.8%
CC(C)(O)C#Cc1ccc(CN2CCC(CO)(CCc3ccccc3)CC2)cc1 1.12%
CNC(=O)C1CC(=O)N(c2ccc(OCC(=O)Nc3ccccc3C)cc2)C1 (configuration not stated) -61.3%
CC[C@]12c3[nH]c4ccc(OC)cc4c3CCN1C(=O)C(CC(=O)NCc1ccco1)C[C@@H]2C(=O)N1CCN(C(=O)C2CC2)CC1 (some centres not stated) -6.85%
CN(Cc1ccc(F)cc1)C(=O)CN1C(=O)c2ccccc2S1(=O)=O 1.25%
COc1ccc(OC)c(NC(=O)CN(C)CCOc2ccc(Br)cc2)c1 7.53%
CCCN(CC(=O)NC(=O)NC1CCCCC1)CC(=O)Nc1cc(Cl)ccc1Cl 32.9%
COCc1c(C(=O)N/N=C\c2cccnc2)nnn1-c1nonc1N 10.8%
CCOC(=O)Cc1csc(NC(=O)COc2ccc3c(C)cc(=O)oc3c2)n1 -3.01%
Cc1cc(NC(=O)CSc2ncc(C(F)(F)F)cc2Cl)no1 5.97%
CC(C)(C)Cc1c(C2CCCCC2)nc2ccc(Br)cn12 16%
O=C(O)c1ccccc1-c1cccc2nncn12 -2.07%
CCCN(CCC)CCNC(=O)c1cc2c(C)nc3ccccc3c2o1 18.8%
COc1cc(/C=C2/C(=O)ON=C2C)ccc1OCc1cccc(F)c1 45.1%
Cc1ccc([C@@H]2CC(=O)[C@@H]3CN(S(=O)(=O)c4ccc(C)cc4)[C@H](c4ccccc4F)C[C@@H]3N2S(=O)(=O)c2ccc(Cl)cc2)cc1 13.7%
COc1ccc(OC)c(NC(=O)N[C@H](Cc2ccccc2)C(=O)NN)c1 9.08%
CCc1nc2ccc(C(=O)N(C)Cc3ccco3)cn2c1N(C)C(=O)Cc1ccccc1 8.02%
CCN(C(=O)CN1C(=O)/C(=C/c2ccc(F)cc2)SC1=S)C1CCS(=O)(=O)C1 (configuration not stated) -2.93%
Cc1coc2c1c(C)cc1oc(=O)c(CC(=O)NCC(=O)N[C@H](C(=O)O)C(C)C)c(C)c12 -3.37%
CC1(C(=O)Nc2cccnc2)Cc2c(-c3ccccc3)ccnc2O1 (configuration not stated) 13.4%
CCOC(=O)c1cn(CC)c2cc(F)c(F)cc2c1=O -7.48%
CC(OC(=O)/C=C/c1ccccc1)C(=O)NC1CCCCC1C (configuration not stated) 6.61%
CCOC(=O)C1(Cc2ccccc2C)CCCN(C(=O)c2ccc(COC)o2)C1 (configuration not stated) -235%
C=CC[n+]1c(-c2ccc(C)cc2)csc1NNC(=O)Nc1ccccc1 -6.81%
Cc1csc(NC(=O)CSc2nc(=O)cc(N)n2-c2ccc(F)cc2)n1 1.12%
O=C(O)CCN1C(=O)CC2(CCCCC2)C1=O -1.96%
